Only some compounds are listed: those with a hit (about 3.1% of all), similar ones and a draw of the others.
uPA generation = inhibitors of cell surface uPA generation. AID 540303. cell surface uPA generation assay, qHTS. Potency, µM (highest dose often 38.3 µM), for the others: top-dose activity change, negative = inhibition, hits mostly inhibitors. actives 0.31% (n = 330,000); active means well fitted inhibition curve with a large enough effect; inconclusive means small, poorly fitted or top-dose-only effect; inactive means no such curve, though single readings can be large or run the other way; tested in mouse RAW 264.7 cells; further: potency means the concentration at half of the fitted maximal effect; on the % scale 0 is the no-effect control and ±100 the full control effect; nearly all actives have a fitted effect of over 55% in size
RGS4 inh = blocks human RGS4-accelerated GTP hydrolysis; P49798; Transcreener GDP fluorescence polarization, RGS4-accelerated GTP hydrolysis; Potency, µM (series often up to 114 µM), for inactives: top-dose activity change, negative = inhibition, most hits filed as inhibitors; actives 0.039% (n = 390,000); active means well fitted inhibition curve with a large enough effect; inconclusive means small, poorly fitted or top-dose-only effect; inactive means no such curve, though single readings can be large or run the other way; further: potency means the concentration at half of the fitted maximal effect; on the % scale 0 is the no-effect control and ±100 the full control effect; nearly all actives have a fitted effect of over 75% in size
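MLSMR compounds (23 nl, pin-transferred) preincubated 10 min at room temperature with a 500nM (2x) first reagent, then RGS4 at 900nM (2x) plus Transcreener GDP mix added; fluorescence polarization (620/688 nm) read before and after 90 min at 30 °C.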
DRD3 antagonist = antagonists of human D3 dopamine receptor | P35462 | D3R cells, DiscoveRx beta-arrestin luminescence, antagonist mode; active compounds read low | max response, negative = inhibition, % | actives 2.5% (n = 360,000); in the data active means max response below about -50%; inconclusive means no clear call, values can overlap the other calls; further: on the % scale 0 is the no-effect control and ±100 the full control effect
Target sequence (P35462 whole entry, looked up): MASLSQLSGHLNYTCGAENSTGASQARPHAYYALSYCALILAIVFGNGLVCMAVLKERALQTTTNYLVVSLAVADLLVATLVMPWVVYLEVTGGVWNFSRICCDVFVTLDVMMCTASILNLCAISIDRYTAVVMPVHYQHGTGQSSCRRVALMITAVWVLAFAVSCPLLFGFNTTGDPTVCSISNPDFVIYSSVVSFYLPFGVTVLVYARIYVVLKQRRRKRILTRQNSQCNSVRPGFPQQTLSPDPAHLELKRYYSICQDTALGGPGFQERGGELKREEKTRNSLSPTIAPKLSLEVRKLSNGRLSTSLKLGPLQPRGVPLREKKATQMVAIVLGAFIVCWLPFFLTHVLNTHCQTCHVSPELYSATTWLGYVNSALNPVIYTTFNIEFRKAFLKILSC
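Cells expressing the human receptor were seeded at 1500 cells/well, incubated overnight at 37 degrees C in 5% CO2, then exposed to library compounds with dopamine controls for 90 minutes at 37 degrees C before luminescent detection.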
D3 ag = D3 dopamine receptor (human) agonism; P35462; max activation, %; AID 652048; D3R DiscoveRx beta-arrestin cells, luminescence, 90 min; actives 0.58% (n = 410,000); in the data active means max activation above about 30%; further: 0% is about no effect
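Agonist mode: compounds and dopamine controls were applied to plated cells for 90 min at 37 degrees C after an overnight attachment at 1500 cells/well. Luminescent read-out followed 30 - 60 minutes at room temperature with DiscoveRx detection reagent.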
* = called active by the depositor; u = inconclusive; x = no result given; ! = not active in a repeat; [ ] = another dose, or the depositor's remark.

SMILES | uPA generation | RGS4 inh | DRD3 antagonist | D3 ag
C=CCc1ccc(OCCN2CCc3ccccc3C2)c(OC)c1 | -3.8% | u | -74.7* | -16.1
COc1ccccc1-c1noc(-c2ccc(NC(C)C)c([N+](=O)[O-])c2)n1 | x | -22.1% | x | -4.8
CCOCCCNC(=O)CN1C(=O)CCn2nc(-c3cccn3C)cc21 | x | 12.0% | x | 0.0
Cc1nc2nc(NC(=O)c3ccc(C(C)(C)C)cc3)[nH]n2c(=O)c1Cl | x | -14.9% | x | -24.2
Cc1cccc(-c2cc(C(=O)Nc3ccncc3)c3ccccc3n2)c1 | 0.1% | 12.7% | 100.2 | 35.4*
O=S1(=O)N[C@@H](Cc2ccccc2)COc2cc(N3CC[C@H](O)C3)ccc21 | x | x | 12.3 | 2.1
CN1CC(=O)N2C(c3ccc(Cl)cc3)c3[nH]c4ccccc4c3C[C@H]2C1=O (some centres not stated) | 5.62µM* | 16.2% | 4.2 | 1.9
CN(C)CCNc1ncnc2oc(-c3ccccc3)c(-c3ccccc3)c12 | -14.5% | 16.2% | -60.7* | -14.6
CCc1nn(Cc2c(C)cc(C)cc2C)c(=O)c2cc3cc(C)ccc3n12 | x | 20.7% | x | 0.1
CC(Oc1ccccc1)C(=O)NC1CCN(Cc2ccccc2)CC1 (configuration not stated) | 3.3% | -34.6% | -58.7* | -8.3
c1ccc(-c2n[nH]c(-c3ccccc3)c2-c2nc3ccccc3[nH]2)cc1 | 3.6% | -33.7%[56.9 µM] | -56.4* | -5.1
O=C(Nc1nccs1)c1cc(-c2ccccc2)nc2ccccc12 | -5.2% | 12.1% | 16.2 | 44.1*
Cc1cccnc1C(NC(=O)C1CCN(Cc2ccc3ccccc3n2)CC1)c1ccc(Cl)cc1 (configuration not stated) | x | x | -68.4* | -12.3
O=C(NC1CCN(Cc2ccccc2)CC1)c1cncc(Br)c1 | 6.6% | -17.5% | -85.8* | -22.0
CN(C)CC(CCCCC(CN(C)C)C(=O)c1ccccc1)C(=O)c1ccccc1 (configuration not stated) | 10µM* | -18.6% | 2.9 | -12.8
COc1ccc(NC(=S)N(CCCN2CCCC(C)C2)Cc2cccs2)cc1 (configuration not stated) | 1.1% | 13.0% | -81.8* | -20.8
Cc1ccc(C)c(Cn2c(=O)n(CCc3ccccc3)c(=O)c3c(C)c(C)sc32)c1 | x | -3.0% | x | 0.6
CCc1ccc2oc(C(=O)N(Cc3ccc(N(C)C)cc3)Cc3ccco3)c(C)c2c1 | x | 7.2% | x | -2.0
COC(=O)Oc1c(Br)c(=O)oc2ccccc12 | -1.8% | -13.8%[56.9 µM] | -82.2* | -1.1
COCCNCCCOc1ccc(C)cc1Br | 0.6% | 11.5% | -51.3* | -1.1
CCN(c1ccccc1)S(=O)(=O)c1nnc(NC(=O)CC(C)C)s1 | 2.0% | 9.2% | -65.9* | -12.2
O=C(O)c1ccc2c(c1)C(=O)N(C(Cc1ccc(O)cc1)C(=O)O)C2=O (configuration not stated) | 0.3% | -24.1% | -69.7* | -2.4
COc1ccc(C(=O)N/N=C/c2sc3ccccc3c2O)cc1 | -21.5% | -40.7% | -51.2* | -17.5
Cc1sc2c(c1C)c(=O)n(CCc1ccccc1)c(=O)n2Cc1ccc(F)cc1 | x | -3.1% | x | -4.7
CCOC(=O)C1=C(C)NC(=O)CC1c1cc2c(cc1Br)OCO2 (configuration not stated) | 1.1% | -9.0% | -51.1* | 4.0
SMILES | uPA generation | RGS4 inh | DRD3 antagonist | D3 ag
COc1ccccc1-c1cc2c(c3c1ccn3C)C1CCC2C1 (configuration not stated) | x | x | -7.9 | -6.8
Cc1ccc(/C=C/C(=O)NC2=NCCS2)cc1 | 10µM* | 8.4% | -5.4 | 6.8
Cc1oc2c(C)c3oc(=O)c(CCC(=O)N4CCCCC4)c(C)c3cc2c1C | x | 45.5% | x | 5.5
c1ccc(CN2CCN(c3ncccn3)CC2)cc1 | -0.7% | -3.4% | -24.7 | 24.1
C=CCNCCCCOc1c(Cl)cc(C)cc1Br | -1.4% | -0.7% | 17.7 | -3.4
CCSc1nc(-c2ccccc2OC)nc2c1Cc1c(CO)cnc(C)c1O2 | x | 24.1% | x | 2.3
COc1ccc(C(CNC(=O)COc2ccc(Cl)c(C)c2)N2CCCCC2)cc1 (configuration not stated) | -5.8% | 2.4% | -95.3* | -19.1

Screening data (PubChem)
